The supplement of paper PMC4466236
Over roughly 33,000 sequences, “E-score (dimensionless, -0.5 to 0.5)” has its median near -0.058; the highest 2% begin near 0.35. For the sample, the highest values were picked, then their nearest neighbours and some sequences at random.

Tested on: MvaT
Experiment: PBM 8-mer E-score (mean of HK and ME arrays) (E-score (dimensionless, -0.5 to 0.5)); higher = stronger relative binding preference
Procedure, shortened: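 Full-length P. aeruginosa MvaT carrying an N-terminal glutathione S-transferase tag was tested by protein binding microarray following a previously described protocol. Two universal double-stranded 60-mer arrays, ME and HK, were used, each with a constant 25-mer primer region and a variable 35-mer region covering all 8-mers. The rank-based E-score is the mean of the two arrays, parsed with a custom script. Its range runs from -0.5 to 0.5 for each 8-mer.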

Row | Sequence | PBM 8-mer E-score
1 | ATTTTTCC | 0.0867
2 | CAGGTGAG | -0.208
3 | CTTTGACC | -0.131
4 | GATATAGC | 0.127
5 | GCATATTA | 0.278
6 | AAATTTAT | 0.384
7 | TAAGTTCA | 0.353
8 | ATAATTAG | 0.429
9 | ACTTTTTG | 0.122
10 | ACTTGCAA | 0.123
11 | CCTACCTC | -0.226
12 | GAATTACA | 0.175
13 | CAAAGGTA | -0.113
14 | AAATATTT | 0.463
15 | GAATAATC | 0.188
16 | AAATACCG | 0.271
17 | GTTTAACA | 0.281
18 | AAATTATA | 0.45
19 | CATAACTA | 0.286
20 | ATAACTGA | 0.246
21 | ATTAAACC | 0.249
22 | AAACAACA | 0.214
23 | AACCGCAA | 0.00741
24 | TAACTAAA | 0.312
25 | AAGTACTA | 0.257

Row | Sequence | PBM 8-mer E-score
26 | ATAATCTA | 0.344
27 | GCTGCCAA | -0.0483
28 | TACCAAGA | -0.0377
29 | AACAAGAT | 0.164
30 | GTGCAAAC | 0.0651
31 | AAATAAAG | 0.405
32 | AAATAGTT | 0.351
33 | ATAATATA | 0.475
34 | TTGGAAAA | 0.114
35 | CTCTCTAC | -0.0519
36 | AAAGTAAA | 0.306
37 | TATTAAAA | 0.41
38 | GTAATGAC | -0.00906
39 | AACAACTA | 0.335
40 | GTTTCGCA | -0.0431
41 | GTTTACTA | 0.147
42 | AACGGGCA | -0.142
43 | AATTCACA | 0.206
44 | CGATAGGA | -0.177
45 | AACTCTGC | 0.143
46 | CGTAATAC | 0.208
47 | CTGGGATA | -0.0515
48 | CATATATA | 0.451
49 | GATATACC | 0.178
50 | AACTAAAT | 0.351

Row | Sequence | PBM 8-mer E-score
51 | AGTCCGTC | -0.103
52 | CATATATG | 0.449
53 | GATTTTAA | 0.248
54 | GTAATGAA | 0.00633
55 | CAAATAAC | 0.341
56 | AAGCGTCA | -0.00559
57 | AGGTATAA | 0.291
58 | ATTTTTAA | 0.323
59 | ATACTGGG | 0.00507
60 | GGGTAGCA | -0.213
61 | TAATATCA | 0.421
62 | CGGCTTGA | -0.132
63 | AAATTATG | 0.233
64 | AATCTCGA | 0.179
65 | AGACTAGA | 0.16
66 | CAGTTATA | 0.36
67 | CCTTTGAG | -0.158
68 | ATTTACTC | 0.0973
69 | GCCCACGA | -0.205
70 | ATTATGTC | 0.305
71 | GAGTAGAA | 0.0154
72 | GTAGGCAA | -0.171
73 | AAGGGGTA | -0.15
74 | TAATAGAA | 0.254
75 | CATAAATC | 0.163

Row | Sequence | PBM 8-mer E-score
76 | AGCCACCA | -0.0502
77 | CGTTGGCC | -0.25
78 | GAGGTAGC | -0.211
79 | AACGAGAG | -0.094
80 | CGATTAAA | 0.218
81 | CATAATGC | 0.111
82 | AGGACGTA | -0.138
83 | ATTATGAA | 0.269
84 | AACAAGTA | 0.343
85 | ACTGGACG | -0.0771
86 | TAACCTTA | 0.0355
87 | GAATCAAA | 0.13
88 | AGCCCGGA | -0.201
89 | ATTGCAAT | 0.27
90 | GCGTTATA | 0.252
91 | GTTATTGA | 0.311
92 | CTAAATAA | 0.365
93 | ATAACAAT | 0.355
94 | AGATATGG | 0.00259
95 | CGTTCAAG | -0.0745
96 | CAATTCTA | 0.109
97 | AGGTGACT | -0.173
98 | AAAATGAA | 0.226
99 | AGTTGCAT | 0.182
100 | ACACTTGC | -0.00708

Row | Sequence | PBM 8-mer E-score
101 | ATATCGTA | 0.207
102 | AAATTGTC | 0.22
103 | ATATTTGA | 0.363
104 | ATACAATC | 0.18
105 | CCTATTAG | 0.0715
106 | GCTAATGA | -0.138
107 | AATTAAGA | 0.277
108 | CTAATTAC | 0.322
109 | AAATTTCT | 0.148
110 | AAACAAAG | 0.192
111 | AAACTTAA | 0.326
112 | CTCTATAC | 0.00646
113 | ACATATTC | 0.281
114 | TATTTCCA | 0.312
115 | GATATCTA | 0.267
116 | GTGTGGTA | 0.118
117 | AACTTACA | 0.33
118 | ACTTGGTA | -0.109
119 | TAATTATA | 0.462
120 | TAGTGAGA | 0.0304
121 | CAGTATAG | 0.0504
122 | CATATATC | 0.398
123 | CTTATTCA | 0.194
124 | AATTAAGG | 0.37
125 | GCTCTTGA | -0.154

Row | Sequence | PBM 8-mer E-score
126 | ATAATTAA | 0.456
127 | GAGGAAGA | -0.133
128 | ATCGGCGC | -0.104
129 | ATACCCAG | 0.103
130 | GAGGAGTA | -0.153
131 | TACGCACA | 0.0888
132 | ACATTAAC | 0.345
133 | TGCAAACA | 0.106
134 | GATAAAAA | 0.273
135 | ACATTTCA | 0.153
136 | GGTCGAAC | -0.0987
137 | TAGTAATA | 0.352
138 | TATTCGGA | -0.000615
139 | TTATTAAA | 0.409
140 | AACTATAT | 0.349
141 | GAGATTTA | 0.0378
142 | GATATAAA | 0.344
143 | CGTTATAC | 0.21
144 | AAATTACA | 0.274
145 | TACTTAAA | 0.302
146 | AATGTTAG | 0.209
147 | ATTTATAA | 0.459
148 | AACTTACT | 0.335
149 | CCAAACGC | -0.0718
150 | ATTAAAAT | 0.29

Row | Sequence | PBM 8-mer E-score
151 | CCGATATA | 0.333
152 | CTTATAAA | 0.377
153 | ATCAGGCG | -0.0225
154 | AGCCTTCG | -0.32
155 | TATATTGA | 0.387
156 | ATTATAGC | 0.282
157 | AATAATGC | 0.384
158 | GAAATATA | 0.408
159 | CCAGTTAC | 0.14
160 | CATCCTTA | 0.0793
161 | AAATAGTC | 0.235
162 | CTCCGCCA | -0.247
163 | TATATTCA | 0.373
164 | CGCTATTA | 0.18
165 | AAAATACC | 0.265
166 | ATATAAGA | 0.388
167 | ACAATATC | 0.258
168 | AAGCGGTG | -0.19
169 | CAACCCGC | -0.00327
170 | CCAGATAA | 0.165
171 | AGAAAGAC | 0.00959
172 | ACAGGAAC | -0.0162
173 | CAATAGTA | 0.264
174 | AAATTTCA | 0.241
175 | CGATATAG | 0.196

Row | Sequence | PBM 8-mer E-score
176 | CCAAACAC | 0.111
177 | AACAATAA | 0.422
178 | ACTGTTAT | 0.306
179 | GAACCTGA | -0.0412
180 | ATTTAAAG | 0.354
181 | ACAGACTA | 0.136
182 | ACGTATAC | 0.136
183 | ATAAAGGA | 0.0948
184 | CTCTATTA | 0.267
185 | GATGTATA | 0.289
186 | CTCATATA | 0.324
187 | AGATAAAA | 0.178
188 | AGTTATAG | 0.316
189 | CGGTTATC | 0.0552
190 | TACATTAA | 0.38
191 | GAATTAAC | 0.256
192 | ACAACCTG | -0.038
193 | ATCTGTGA | -0.0144
194 | ATATTACA | 0.386
195 | TAATACAA | 0.397
196 | AATACAAA | 0.357
197 | ACCTGGGG | -0.366
198 | ATTATACA | 0.388
199 | TAAACAGA | 0.188
200 | TACGTTGA | 0.0324

Row | Sequence | PBM 8-mer E-score
201 | CTAAATAC | 0.232
202 | CTCATAAC | -0.0784
203 | TTTATAAA | 0.411
204 | AAAAACAC | 0.087
205 | ATACACAG | 0.0306
206 | AATACATA | 0.324
207 | AAAAATAA | 0.403
208 | AAGCTTTA | 0.0937
209 | CTCTAAAA | 0.0251
210 | CCATATTC | 0.161
211 | CGCTTAGA | -0.0246
212 | AACCAGGC | -0.183
213 | GATTTAGA | 0.0137
214 | CCTCGTGA | -0.253
215 | TAAGGGCA | 0.0358
216 | TCTTATAA | 0.369
217 | GCGATAGC | -0.262
218 | CATTTTCG | 0.126
219 | GAATGTAA | 0.232
